Reference: the antibiotic and cytotoxicity screens of Wong et al. (2023)
The whole screen tested about 39,000 compounds, of which about 1,500 (3.8%) were called active. The full list was thinned out, with actives kept by preference.

The compounds below were run on HSkMC (human skeletal muscle cells) (assay: cytotoxicity call (relative viability < 0.9)). Details: 10 µM.

| SMILES | cytotoxicity call |
| --- | --- |
| C[C@@H]1CCCCO[C@@H](CN(C)Cc2ccc(Cl)c(Cl)c2)[C@H](C)CN([C@@H](C)CO)C(=O)c2cc(NC(=O)c3ccccc3)ccc2O1 | active |
| CC(C)[C@@H](CC[C@@H](C)[C@H]1CC[C@H]2[C@@H]3[C@H](O)C[C@H]4C[C@@H](NCCCNCCCCNCCCN)CC[C@]4(C)[C@H]3CC[C@]12C)OS(=O)(=O)O | active |
| CCNC(=O)c1cc2c(c(-c3cccc(-c4cccc(F)c4)c3)n1)[C@H](CCO)N([S@@](=O)C(C)(C)C)C2 | inactive |
| C[C@H]1CN([C@@H](C)CO)C(=O)c2cc(C#CCN(C)C)cnc2O[C@@H]1CN(C)C(=O)Nc1ccccc1F | inactive |
| C[C@@H]1CN([C@H](C)CO)C(=O)Cc2cc(NC(=O)C3CCCCC3)ccc2O[C@@H]1CN(C)Cc1ccc(Cl)c(Cl)c1 | active |
| CCC(=O)Nc1ccc2c(c1)C(=O)N(C)C[C@@H](OC)[C@H](C)CN(C(=O)CN1CCOCC1)[C@H](C)CO2 | inactive |
| C[C@H]1CCCCO[C@@H](CN(C)Cc2ccc(C(F)(F)F)cc2)[C@@H](C)CN([C@@H](C)CO)C(=O)c2cc(NC(=O)NC3CCCCC3)ccc2O1 | active |
| COc1ccc(S(=O)(=O)Nc2ccc3c(c2)C(=O)N([C@H](C)CO)C[C@H](C)[C@H](CN(C)S(C)(=O)=O)OCCCC[C@@H](C)O3)cc1 | inactive |
| CCOC(=O)c1c(CN2CCN(c3ccccc3)CC2)n(-c2ccccc2)c2cc(Br)c(O)cc12 | active |
| CCCn1c(=O)[nH]c(=O)c2[nH]cnc21 | inactive |
| CC(=O)OC1CCC2(C)C(CCC3C2CCC2(C)C3CC3OC4(CCC(C)CO4)C(C)C32)C1 (configuration not stated) | inactive |
| C[C@@H]1CN([C@@H](C)CO)C(=O)c2cc(NC(=O)Nc3ccc(C(F)(F)F)cc3)ccc2O[C@H]1CN(C)S(=O)(=O)c1ccc(F)cc1 | inactive |
| C[C@@H]1CN([C@H](C)CO)C(=O)c2cc(NC(=O)Nc3ccc(F)cc3)ccc2O[C@H]1CN(C)C(=O)Nc1cccc2ccccc12 | inactive |
| C/C=C(/C)C(=O)O[C@H]1[C@@H](OC(C)=O)[C@@]2(CO)[C@@H](O)C[C@@]3(C)C(=CC[C@H]4[C@@]5(C)CC[C@@H](O[C@H]6O[C@H](C(=O)O)[C@@H](O[C@H]7O[C@@H](CO)[C@@H](O)[C@@H](O)[C@@H]7O)[C@@H](O)[C@@H]6O[C@H]6O[C@@H](CO)[C@@H](O)[C@@H](O)[C@@H]6O)[C@@](C)(CO)[C@@H]5CC[C@]43C)[C@@H]2CC1(C)C | active |
| Cc1noc(C)c1S(=O)(=O)N(C)C[C@H]1OCCCC[C@@H](C)Oc2ccc(NS(C)(=O)=O)cc2C(=O)N([C@@H](C)CO)C[C@@H]1C | inactive |
| C[C@H]1O[C@@H](O[C@H]2CC[C@@]3(C)[C@@H](CC[C@@]4(C)[C@@H]3CC=C3[C@H]5C[C@](C)(C(=O)O)CC[C@]5(C(=O)O[C@H]5O[C@@H](CO)[C@@H](O)[C@@H](O)[C@@H]5O)CC[C@@]34C)[C@@]2(C)CO)[C@@H](O)[C@@H](O[C@H]2O[C@@H](CO)[C@@H](O)[C@@H](O)[C@@H]2O)[C@@H]1O | inactive |
| CN1CCC(=C2c3ccccc3Sc3ccccc32)CC1.O=C(O)C=CC(=O)O | inactive |
| C[C@@H]1CN([C@@H](C)CO)C(=O)c2cccc(NC(=O)Nc3ccc(C(F)(F)F)cc3)c2O[C@@H]1CN(C)C(=O)Nc1ccc(C(F)(F)F)cc1 | active |
| C[C@@H]1O[C@@H](O[C@H]2[C@H](O)[C@@H](O)[C@H](OC(=O)[C@]34CCC(C)(C)C[C@H]3C3=CC[C@H]5[C@@]6(C)CC[C@H](O[C@@H]7O[C@H](C(=O)O)[C@@H](O)[C@H](O)[C@H]7O)C(C)(C)[C@@H]6CC[C@@]5(C)[C@]3(C)CC4)O[C@@H]2CO)[C@H](O)[C@H](O)[C@H]1O | inactive |
| C[C@@H]1CN([C@@H](C)CO)S(=O)(=O)c2ccc(C#CCN(C)C)cc2O[C@@H]1CN(C)Cc1ccc2c(c1)OCO2 | inactive |
| CC1=C(/C=C/C(C)=C/C=C/C(C)=C\C(=O)O)C(C)(C)CCC1 | inactive |

| SMILES | cytotoxicity call |
| --- | --- |
| C[C@H]1CN([C@@H](C)CO)C(=O)Cc2cc(NC(=O)Nc3ccc(C(F)(F)F)cc3)ccc2O[C@H]1CN(C)Cc1ccc(C(F)(F)F)cc1 | active |
| COc1ccc(NC(=O)N2C[C@H](O)COC[C@H]3O[C@H](CC(=O)NCc4ccccc4OC)CC[C@@H]32)cc1 | inactive |
| COCC#Cc1cnc2c(c1)C(=O)N([C@H](C)CO)C[C@H](C)[C@H](CN(C)C(=O)Nc1ccc(OC)cc1)O2 | inactive |
| COCC#Cc1cnc2c(c1)C(=O)N([C@H](C)CO)C[C@@H](C)[C@@H](CN(C)C(=O)c1cnccn1)O2 | inactive |
| C[C@H]1CN([C@@H](C)CO)C(=O)c2cc(NC(=O)NC3CCCCC3)ccc2O[C@H]1CN(C)Cc1ccc(-c2ccccc2)cc1 | inactive |
| COC1C=COC2(C)Oc3c(C)c(O)c4c(O)c(c5c(nc6cc(C)ccn65)c4c3C2=O)NC(=O)C(C)=CC=CC(C)C(O)C(C)C(O)C(C)C(OC(C)=O)C1C (configuration not stated) | inactive |
| O=C(NCCN1CCOCC1)c1cccs1 | inactive |
| O=C(C[C@H]1C[C@@H]2c3cc(NC(=O)Nc4ccc(C(F)(F)F)cc4)ccc3O[C@@H]2[C@@H](CO)O1)NCc1ccc(Cl)cc1 | inactive |
| Cc1cc(C(=O)O)cc(S(N)(=O)=O)c1 | inactive |
| Cc1ccc(S(=O)(=O)N(C)C[C@H]2Oc3ccc(NC(=O)Nc4cccc5ccccc45)cc3C(=O)N([C@H](C)CO)C[C@@H]2C)cc1 | inactive |
| O=C(C[C@H]1CC[C@@H]2[C@H](COC[C@@H](O)CN2S(=O)(=O)c2cccc(F)c2)O1)NCCCN1CCOCC1 | inactive |
| CCN(CCO)C(=O)C1CN(C(C)=O)C1 | inactive |
| C[C@@H]1CN([C@@H](C)CO)C(=O)c2cc(NC(=O)Nc3cccc4ccccc34)ccc2O[C@H]1CN(C)Cc1ccc(C(F)(F)F)cc1 | inactive |
| Cc1noc(C)c1S(=O)(=O)N(C)C[C@H]1Oc2ccc(NC(=O)C3CC3)cc2CC(=O)N([C@H](C)CO)C[C@H]1C | inactive |
| C[C@@H]1CN([C@@H](C)CO)C(=O)c2cc(NC(=O)Nc3ccc(C(F)(F)F)cc3)ccc2O[C@@H](C)CCCCO[C@@H]1CN(C)S(=O)(=O)c1cn(C)cn1 | inactive |
| Cc1noc(C)c1S(=O)(=O)Nc1ccc2c(c1)CC(=O)N([C@@H](C)CO)C[C@@H](C)[C@@H](CN(C)S(=O)(=O)c1cccs1)O2 | inactive |
| COc1ccc(S(=O)(=O)N(C)C[C@@H]2OCCCC[C@@H](C)Oc3ccc(NS(=O)(=O)c4cn(C)cn4)cc3C(=O)N([C@@H](C)CO)C[C@H]2C)cc1 | inactive |
| COc1ccc(CN(C)C[C@@H]2OCCCC[C@@H](C)Oc3ccc(NC(=O)Nc4cccc5ccccc45)cc3C(=O)N([C@H](C)CO)C[C@H]2C)cc1 | active |
| CNC(=O)C[C@@H]1CC[C@@H]2[C@H](COc3ccc(NC(=O)c4ccc(C(F)(F)F)cc4)cc3C(=O)N2C)O1 | inactive |
| NC(=O)[C@H]1[C@@H]2C(=O)O[C@@H](c3ccccc3)[C@@H](c3ccccc3)N2[C@@H](c2ccc(O)cc2)[C@]12C(=O)Nc1ccc(C#CC3(O)CCCCCC3)cc12 | inactive |
| Cc1noc(C)c1S(=O)(=O)Nc1ccc2c(c1)C(=O)N([C@@H](C)CO)C[C@H](C)[C@H](CN(C)C(=O)Nc1ccccc1)O2 | inactive |
